This is a sample that favours compounds with a hit; in the whole collection about 19% have one here.
DT40 TDP1 CPT: growth inhibition of DT40 Tdp1-/-;hTDP1 cells with camptothecin (screen for TDP1 inhibitors). chicken DT40 Tdp1-/-;hTDP1 cells + 20 nM CPT, ATP luminescence, 48 h. Potency, µM (doses to about 46.2 µM), actives largely listed as inhibitors. hit rate 12% among 420,000. AID 686979; note: nearly all actives have a fitted effect of over 55% in size
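Chicken DT40 Tdp1-/- cells complemented with human TDP1, 400 cells/well, exposed to compounds plus 20 nM camptothecin for at least 48 h at 37 C; viability read as ATP content by CellTiter-Glo luminescence.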
HT1080 IDH1KD tx: kills HT-1080 cells with IDH1 knockdown. HT-1080 IDH1 knockdown viability, ATP luminescence, 48 h. Potency, µM (top dose mostly 46.1 µM), actives largely listed as cytotoxic. hit rate 2% among 360,000
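Using the IDH1-knockdown HT-1080 line run in the same batch and compound series as the NT line, viability after 48 h at 37 °C was determined by CellTiter-Glo luminescence and expressed as % activity.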
TDP1 cell noCPT: qHTS for Inhibitors of human tyrosyl-DNA phosphodiesterase 1 (TDP1): qHTS in cells in absence of CPT; DT40 Tdp1-/- hTDP1 cells, no CPT, ATP luminescence, 48 h; Potency, µM (doses to about 46.2 µM), most hits filed as inhibitors; hit rate 15% among 420,000; note: nearly all actives have a fitted effect of over 55% in size
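A cellular qHTS used chicken DT40 cells lacking endogenous Tdp1 but carrying stably transfected human TDP1. Compounds were applied without camptothecin, and cell growth kinetics were judged by ATP-dependent luminescence after ≥48 hr.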
uPA surface inh: blocks generation of uPA at the cell surface; Potency, µM (doses to about 38.3 µM), hits mostly inhibitors; hit rate 0.31% among 330,000; AID 540303; cell surface uPA generation assay, qHTS; active = well fitted inhibition curve with a large enough effect; inconclusive = small, poorly fitted or top-dose-only effect; inactive = no such curve, though single readings can be large or run the other way; tested in mouse RAW 264.7 cells; note: nearly all actives have a fitted effect of over 55% in size
IL1B secr inh: inhibitors of inflammasome signaling (IL-1 beta secretion); activity change, % at 57.5 µM; THP-1 LPS/ATP IL-1B secretion, AlphaLISA, 16 h; hits give low values; hit rate 4.7% among 360,000; in the data active = activity change below about -50%; inconclusive = mostly about -30% to -49%
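Secreted IL-1B measured by AlphaLISA bead assay after 16 h compound exposure of THP-1 cells; compounds (final up to 57.5 uM) added 1 h before LPS (250 ng/mL) and ATP (1.25 mM) stimulation; lower signal means less secretion.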
HT1080-NT tox: kills 2HG-producing HT-1080-NT fibrosarcoma cells. hit rate 1.6% among 360,000. AID 686970. HT-1080-NT fibrosarcoma viability, CellTiter-Glo ATP luminescence, 48 h. Potency, µM (titrated, usually from 46.1 µM), most hits filed as cytotoxic;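 note: NT is the 2HG producing partner of a matched IDH1 knockdown line; nearly all actives have a fitted effect of over 55% in size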
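Compounds were tested in concentration-response format on HT-1080-NT cells for 48 hours at 37 degrees C. Cell viability came from CellTiter-Glo luminescence; curves were classified by r2, response magnitude and activity.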
A number is an active result; i = inactive; ? = inconclusive; nt = no result given; ! = not confirmed by another sample. Unless noted, calls come from the whole dose curve; as a rule, active = well fitted curve in the direction sought with a large enough effect; inconclusive = small, poorly fitted or top-dose-only effect, or another doubt; inactive = no such curve, though single readings can be large; an effect the other way counts as inactive or inconclusive.

SMILES | DT40 TDP1 CPT | HT1080 IDH1KD tx | TDP1 cell noCPT | uPA surface inh | IL1B secr inh | HT1080-NT tox
CC[C@H](CO)Nc1nc(NCc2ccccc2)c2ncn(C(C)C)c2n1 | 25µM | nt | 22µM! | nt | nt | nt
O=C(O)[C@@H](O)[C@H](O)C(=O)O | i | i | i | i | i | i
CN1C(=O)N(C)C(=O)C(NS(=O)(=O)c2ccc(N)cc2)(c2ccccc2)C1=O | i | i | i | i | i | i
COC(=O)C1=C(c2ccc(-c3ccccc3)c(F)c2)C[C@@H]2CC[C@H]1N2C(=O)N1CCCC1 | 1.64µM | i | 1.16µM | i | -69.3 | i
NC(Cc1ccc(Cl)cc1)c1csc(Nc2ncccn2)n1 (stereo not given) | 3.66µM | 5.8µM | 4.11µM | nt | ? | 18.4µM
COC(=O)c1c(OCc2cccnc2)cc(=O)n2c1CCN(Cc1cc3c(cc1Cl)OCO3)CC2 | ? | nt | 18.4µM | nt | nt | nt
COC(=O)C1=C(c2ccc(F)cc2OCc2ccccc2)C[C@@H]2CC[C@H]1N2C(=O)NCc1ccccc1Br | ? | i | 16.4µM | ? | i | i
O=C(NN=Cc1ccc(N(CCCl)CCCl)cc1)c1cccc([N+](=O)[O-])c1 | ? | ? | ? | i | i | i
C=CCn1c(O)c(C(C)=NCCC(c2ccccc2)c2ccccc2)c(=O)[nH]c1=O | 20.6µM | i | 16.4µM | i | i | i
CC(C)CN1CCC2(CC1)CCN(C(=O)Oc1ccccc1)CC2 | i | nt | i | nt | nt | nt
CN1CCN(C(=O)O[C@H]2c3nccnc3C(=O)N2c2ccc(Cl)cn2)CC1 | i | i | i | i | i | i
CC1(C(=O)O)CC12c1ccccc1-c1ccccc12 (stereo not given) | i | i | i | i | i | i
c1cnc2ccc(C(c3nnnn3C3CCCCC3)N3CCN(C4CCCCC4)CC3)cc2c1 (stereo not given) | 13µM | i | 13µM | i | i | i
Cc1nc(-c2ccc(-c3ccc(C(=O)N4CCc5cc6c(cc54)C4(CCN(C)CC4)CO6)cc3)c(C)c2)no1 | 7.5µM | nt | 6µM | nt | nt | nt
CC1CCC(NC(=O)CN2CCN(S(=O)(=O)c3ccc(Br)s3)CC2)CC1 (stereo not given) | 16µM | i | 16µM | nt | i | i
CC(=O)O[C@@H]1/C=C/[C@](C)(O)C[C@@H](C)C/C=C/[C@H]2[C@H](O)C(C)=C(C)[C@H]3[C@H](Cc4ccccc4)NC(=O)[C@@]123 | 0.581µM | ? | 0.581µM | ? | i | 2.59µM
COC(=O)c1cc2c(cn1)[nH]c1ccccc12 | i | nt | i | nt | nt | nt
C=CCn1c(O)c(C(C)=NCCCN(C)C)c(=O)[nH]c1=O | i | i | i | i | i | i
CCOS(C)(=O)=O | i | i | i | i | i | i
Nc1ccc(CC(N)c2csc(Nc3ncccn3)n2)cc1 (stereo not given) | 18.4µM | i | 10.3µM | nt | i | i
COc1cc(/C=C/c2nc3ccccc3c(=O)n2-c2ccc(O)cc2)ccc1O | ? | 18.4µM | ? | i | -65.3 | 16.4µM
CCN(CC)S(=O)(=O)c1ccc(C)c(NCC(=O)Nc2ccc(C#N)c(Cl)c2)c1 | 16.4µM | ? | 14.6µM | i | i | i
COC(=O)C1=C(c2ccc(F)cc2OCc2ccccc2)C[C@@H]2CC[C@H]1N2C(=O)NCc1ccc(C)cc1 | ? | i | ? | ? | -59.0 | i
COC(=O)C1=C(c2ccc(F)cc2F)C[C@@H]2CC[C@H]1N2C | i | i | i | i | i | i
COC(=O)C1=C(c2ccc(F)cc2OCc2ccccc2)C[C@@H]2CC[C@H]1N2C(=O)NCc1ccc([N+](=O)[O-])cc1 | ? | i | ? | ? | -57.7 | i
SMILES | DT40 TDP1 CPT | HT1080 IDH1KD tx | TDP1 cell noCPT | uPA surface inh | IL1B secr inh | HT1080-NT tox
Cc1nc(C)c(C(=O)NN=Cc2ccc(N(CCCl)CCCl)cc2)s1 | ? | i | 12µM | i | i | i
CCOC(=O)c1cccc(NC(=O)NCc2ccc3c(c2)CCN3C(=O)c2ccccc2)c1 | 16.4µM | nt | 16.4µM | nt | nt | nt
CCOC(=O)c1ccc(NC(=O)N2C[C@@H]3C[C@@H](C2)c2cccc(=O)n2C3)cc1 | i | i | i | i | i | i
Cc1noc(C)c1C(=O)N1CCC[C@@]2(CCN(CC(C)C)C2)C1 | i | nt | i | nt | nt | nt
O=C(c1cn(Cc2ccccc2F)c2ncccc12)C(F)(F)F | i | i | i | i | i | i
COC(=O)Nc1nc2ccccc2[nH]1 | 6.5µM | ? | 5.8µM | i | i | ?
COC(=O)C1=C(c2ccc(-c3ccccc3)c(F)c2)C[C@@H]2CC[C@H]1N2C(=O)N1CCCCC1 | 2.31µM | 20.6µM | 1.3µM | i | i | ?
CCCCC[C@@H](O)C1C(=O)OC(C)[C@H](O)/C=C/C=C/C=C/C=C/C=C(\C)C(O)C(O)C(O)C[C@H](O)C[C@H](O)C[C@H](O)C[C@H](O)C[C@@H]1O (stereo not given in full) | i | nt | i | nt | nt | nt
C#CC1(O)CCC2C3CCC4=C/C(=N/OCC(=O)NCC(=O)NC(C(=O)O)C(C)C)CC[C@]4(C)C3CC[C@@]21C (stereo not given in full) | i | i | i | i | i | i
CCCOC(=O)Cc1ccc(OCC(=O)N(CC)CC)c(OC)c1 | i | nt | ? | nt | nt | nt
Cc1ccc(NC(=O)N(Cc2ccc3c(c2)OCO3)C2CCN(Cc3ccccc3)CC2)cc1Cl | 4.61µM | nt | 14.6µM | nt | nt | nt
Cc1ccc(Cn2cccc(C(=O)Nc3ccc4c(c3)OCO4)c2=O)cc1 | i | nt | i | nt | nt | nt
Cc1ccc(C(=O)N2CCc3cc(CNC(=O)c4ccnn4C)ccc32)cc1 | 5.8µM | nt | 9.2µM | nt | nt | nt
[2H]C([2H])([2H])[C@H](N)Cc1ccccc1 | i | nt | i | nt | nt | nt
NC(Cc1ccc(F)cc1)c1csc(Nc2ncccn2)n1 (stereo not given) | 7.31µM | 6.51µM | 5.8µM | nt | i | 5.8µM
C=CCn1c(O)c(C(C)=Nc2ccc(C(=O)O)cc2)c(=O)[nH]c1=O | i | i | i | i | i | i
CSCCC(c1nnnn1C1CCCCC1)N1CCC(n2c(=O)[nH]c3ccccc32)CC1 (stereo not given) | 18µM | ? | 9.2µM | nt | i | ?
